Data from PubChem BioAssay (EPA / NIEHS).
Several values for one entry are separate records, joined by “and”; a condition that tells them apart may be missing. Identical values can stand only once. Results filed as inconclusive are left out. Where a structure was tested more than once in an assay, its records may differ in their call. Activity calls are given as the source filed them. How the source made its calls, unless noted: active means hit-call score of the fitted dose curve at least 0.9, where 1 is the maximum; inconclusive means response in the unintended direction; inactive means score below 0.9.

What was measured:
[1] = TOX21_p53_BLA_p2_viability: Viability Assessment in the Tox21 HCT-116 p53 Agonism Beta-lactamase Assay, Phase 2 (AID 2283591);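 further: compound exposure lasted 16 h at 37 °C; actives lower the ATP signal meaning cytotoxicity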
How it was run: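 HCT116 p53-bla cells, 4000/well, dosed after 5 h plating (217-fold dilution of DMSO stocks) and incubated 16 h at 37C. Viability taken as cellular ATP by CellTiter-Glo luminescence after 30 min RT; signal loss marks cytotoxicity.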

[2] = target: Cellular tumor antigen p53 (Homo sapiens) (UniProt P04637); assay: TOX21_p53_BLA_p2_ratio: Tox21 HCT-116 p53 Agonism Beta-lactamase Assay, Ratio, Phase 2 (AID 2283592)
How it was run: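 Plated HCT116 p53-bla cells (4000/well) received compound after 5 h, then 16 h at 37C/5% CO2. CCF4-AM added, 2 h RT. Ratio of 460 to 530 nm emission taken as the p53 reporter signal.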

[3] = TOX21_p53_BLA_p3_viability: Viability Assessment in the Tox21 HCT-116 p53 Agonism Beta-lactamase Assay, Phase 3 (AID 2283593);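 further: cells exposed to compound for 16 h before reading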
How it was run: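 HCT116 cells, 4000/well, dosed 5 h after plating by pin transfer (217-fold dilution from DMSO stock) and incubated 16 h at 37C, 5% CO2. Viability read as ATP luminescence with CellTiter-Glo after 30 min at room temperature.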

[4] = target: Cellular tumor antigen p53 (Homo sapiens) (UniProt P04637); assay: TOX21_p53_BLA_p3_ratio: Tox21 HCT-116 p53 Agonism Beta-lactamase Assay, Ratio, Phase 3 (AID 2283596)
How it was run: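 Cells were seeded at 4000/well, rested 5 h at 37C, then dosed with DMSO compound solutions (217-fold dilution) for 16 h. CCF4-AM substrate was loaded for 2 h at room temperature, and the 460/530 nm emission ratio was fitted for gain of signal versus DMSO.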

[5] = TOX21_p53_BLA_p4_viability: Viability Assessment in the Tox21 HCT-116 p53 Agonism Beta-lactamase Assay, Phase 4 (AID 2283597);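 further: hits lower the luminescence signal meaning cytotoxicity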
How it was run: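 Readout: ATP luminescence (CellTiter-Glo), measured 30 min after reagent addition at RT. The reagent followed a 2 h CCF4-AM incubation, and the cells had been exposed to compound for 16 h at 37C.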

[6] = target: Cellular tumor antigen p53 (Homo sapiens) (UniProt P04637); assay: TOX21_p53_BLA_p5_ratio: Tox21 HCT-116 p53 Agonism Beta-lactamase Assay, Ratio, Phase 5 (AID 2283599)
How it was run: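 HCT-116 p53-bla cells (4000/well) plated 5 h, dosed with compound (217-fold DMSO dilution) for 16 h at 37 C; CCF4-AM substrate 2 h at room temperature. Activity is the 460/530 nm emission ratio (405 nm excitation), fitted in gain-of-signal direction versus DMSO.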

[7] = TOX21_p53_BLA_p5_viability: Viability Assessment in the Tox21 HCT-116 p53 Agonism Beta-lactamase Assay, Phase 5 (AID 2283600)
How it was run: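 Workflow: seed 4000 cells per well, wait 5 h, add compounds (DMSO, 217-fold dilution), incubate 16 h, load CCF4-AM 2 h, add CellTiter-Glo, read luminescence after 30 min.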

[8] = target: Cellular tumor antigen p53 (Homo sapiens) (UniProt P04637); assay: TOX21_p53_BLA_p4_ratio: Tox21 HCT-116 p53 Agonism Beta-lactamase Assay, Ratio, Phase 4 (AID 2283601)
How it was run: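 HCT-116 p53 beta-lactamase reporter cells (4000/well) preincubated 5 h, then compound (217-fold dilution of DMSO stock) for 16 h at 37C. CCF4-AM substrate added 2 h at room temperature; 460/530 nm emission ratio fitted upward versus DMSO.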

[9] = ACEA_ER_AUC_viability: ACEA Biosciences xCELLigence Real-Time Cell Analysis on Estrogen Receptor Agonism for Viability (AID 2283782);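 further: hit means loss of impedance signal meaning reduced cell growth or viability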
How it was run: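 Read-out: real-time electrical impedance (RT-CES) area under curve, loss of signal taken as reduced viability, normalized to DMSO baseline. T-47D cells, charcoal-stripped serum medium, compounds up to 100 uM final, continuous exposure, 80 h.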

[10] = TOX21_PR_BLA_Followup_Agonist_viability: Viability Assessment in the Tox21 HEK293 Progesterone Receptor (PR) Agonism Beta-lactamase Follow-Up Assay (AID 2283935);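 further: signal loss means lower viability so actives are cytotoxic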
How it was run: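 Viability is read as CellTiter-Glo luminescence, where loss of signal indicates cytotoxicity. The cells are PR-UAS-bla HEK293T given compounds for 16 hr at 37C and 5% CO2, in the same wells used for the bla readout.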

[11] = TOX21_PR_BLA_Followup_Antagonist_viability: Viability Assessment in the Tox21 HEK293 Progesterone Receptor (PR) Antagonism Beta-lactamase Follow-Up Assay (AID 2283936);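 further: cells exposed to compound with R5020 agonist for 16 h; hits lower the luminescence signal meaning cytotoxicity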
How it was run: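 PR-UAS-bla HEK293T cells in medium with 2% charcoal-stripped FBS were treated with compounds plus R5020 for 16 hr at 37C. After the beta-lactamase read, CellTiter-Glo was added to the same wells and luminescence read after 30 min at room temperature.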

PGR (gene 5241) = PGR (gene 5241) (UniProt P06401); assay: TOX21_PR_LUC_Followup_Antagonist: Tox21 HEK293 Progesterone Receptor (PR) Antagonism Luciferase Follow-Up Assay (AID 2283938);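 further: curve fitted upward as signal gain over DMSO baseline despite antagonist label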
How it was run: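 Cells are grown 5 days in charcoal-stripped-FBS assay medium, plated, left 5 h, then dosed with compound and incubated 16 h. ONE-Glo reagent is added and luminescence read after 30 min.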

[12] = TOX21_PR_LUC_Followup_Antagonist_viability: Viability Assessment in the Tox21 HEK293 Progesterone Receptor (PR) Antagonism Luciferase Follow-Up Assay (AID 2283940)
How it was run: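 Loss of CellTiter-Glo ATP signal indicates cytotoxicity in HEK293-PR-A-luc cells grown in 10% charcoal-stripped FBS medium, seeded 3,000 per well and incubated 16 h with compound at 37C.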

[13] = TOX21_PR_LUC_Followup_Agonist_viability: Viability Assessment in the Tox21 HEK293 Progesterone Receptor (PR) Agonism Luciferase Follow-Up Assay (AID 2283941);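 further: loss of signal means cytotoxicity so actives lower viability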
How it was run: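 Seeding: HEK293-PR-A-luc, 3,000 cells/well, 5 h at 37C. Treatment: compound in DMSO, 16 h, 37C. Read: CellTiter-Glo ATP luminescence, signal loss taken as lower viability.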

[14] = CCTE_Harrill_HTTr_Viability_MCF7: CCTE's 6-hour Cell Viability Assessment for the High-Throughput Transcriptomics (HTTr) Platform, in MCF-7 cells cultured in DMEM + 10% fetal bovine serum, Harrill Lab (AID 2284010; active means hit-call score of the fitted dose curve at least 0.9, where 1 is the maximum; inactive means score below 0.9)
How it was run: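 Eight-point concentration series, six-hour exposure. Propidium iodide exclusion imaged to assess membrane integrity as a cytotoxicity readout; bidirectional fitting was done with DMSO as negative control and activity baseline.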

Measured: AC50

Sequence of Cellular tumor antigen p53 (Homo sapiens) (P04637 whole entry, looked up): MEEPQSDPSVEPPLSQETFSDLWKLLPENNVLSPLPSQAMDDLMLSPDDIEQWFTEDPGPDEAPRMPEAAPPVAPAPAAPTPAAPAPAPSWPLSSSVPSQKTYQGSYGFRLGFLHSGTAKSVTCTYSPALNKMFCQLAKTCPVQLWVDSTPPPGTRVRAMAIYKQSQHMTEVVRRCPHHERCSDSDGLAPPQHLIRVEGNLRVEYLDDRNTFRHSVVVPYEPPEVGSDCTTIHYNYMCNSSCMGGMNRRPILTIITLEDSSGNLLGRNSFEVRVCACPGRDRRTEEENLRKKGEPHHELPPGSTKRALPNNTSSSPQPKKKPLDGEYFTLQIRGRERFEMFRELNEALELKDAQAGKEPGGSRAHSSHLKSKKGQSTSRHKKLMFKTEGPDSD
Sequence of PGR (gene 5241) (P06401 whole entry, looked up): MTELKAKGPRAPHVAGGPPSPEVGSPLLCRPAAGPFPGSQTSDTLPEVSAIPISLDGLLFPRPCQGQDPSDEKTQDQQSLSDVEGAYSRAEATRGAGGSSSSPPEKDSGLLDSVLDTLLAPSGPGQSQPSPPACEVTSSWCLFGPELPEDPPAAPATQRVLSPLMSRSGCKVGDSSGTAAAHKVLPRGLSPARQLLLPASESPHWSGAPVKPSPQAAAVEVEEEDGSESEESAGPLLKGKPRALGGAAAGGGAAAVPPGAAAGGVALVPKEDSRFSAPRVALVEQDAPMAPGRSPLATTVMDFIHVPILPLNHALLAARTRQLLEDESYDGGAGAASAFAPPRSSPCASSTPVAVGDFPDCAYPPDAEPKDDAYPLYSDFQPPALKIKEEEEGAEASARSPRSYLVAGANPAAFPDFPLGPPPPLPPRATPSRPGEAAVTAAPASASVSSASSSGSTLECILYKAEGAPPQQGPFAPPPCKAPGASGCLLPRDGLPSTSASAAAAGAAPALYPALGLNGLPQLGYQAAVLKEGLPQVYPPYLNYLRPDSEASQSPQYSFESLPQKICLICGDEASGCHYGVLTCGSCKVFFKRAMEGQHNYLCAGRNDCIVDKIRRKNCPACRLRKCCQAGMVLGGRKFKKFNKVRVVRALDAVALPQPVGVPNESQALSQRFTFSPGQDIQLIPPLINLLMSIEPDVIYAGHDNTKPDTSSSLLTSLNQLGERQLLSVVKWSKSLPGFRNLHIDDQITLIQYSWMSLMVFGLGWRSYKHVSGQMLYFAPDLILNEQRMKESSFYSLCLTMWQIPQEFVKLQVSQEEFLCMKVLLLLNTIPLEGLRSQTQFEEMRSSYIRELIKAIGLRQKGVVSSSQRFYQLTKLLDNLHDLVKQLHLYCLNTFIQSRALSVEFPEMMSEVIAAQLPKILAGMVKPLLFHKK

NC(=O)NNc1ccccc1
active: [4] 0.125 nM | [8] 0.0608 nM
inactive: [1] | [2] | [3] | [4] | [5] | [6] | [7] | [8]

CCOc1cccc(N)c1
inactive: [1] | [2] | [3]

OCCOCCN1CCN(C(c2ccccc2)c2ccc(Cl)cc2)CC1 (stereo not drawn)
active: [2] 0.000306 µM | [6] 0.000384 µM | [8] 0.245 nM
inactive: [1] | [2] | [3] | [4] | [5] | [6] | [7] | [8]

CON=C1C[C@]2(C[C@@H]3C[C@@H](C/C=C(\C)C[C@@H](C)/C=C/C=C4\CO[C@@H]5[C@H](O)C(C)=C[C@@H](C(=O)O3)[C@]45O)O2)O[C@H](/C(C)=C/C(C)C)[C@H]1C
inactive: [2] | [6] | [8]
active: [1] 8.61 µM and 8.38 µM | [2] 21 µM | [3] 17.2 µM and 13.8 µM | [4] 35.2 µM and 21.3 µM | [5] 9.09 µM and 8.73 µM | [6] 22 µM | [7] 17.3 µM and 10.7 µM | [8] 18800 nM

OCCSc1ccccc1
inactive: [1] | [2] | [3] | [4] | [5]

OCc1cc(C(O)CNCCCCCCOCCCCc2ccccc2)ccc1O (stereo not drawn)
active: [5] 28.2 µM
inactive: [1] | [2] | [3] | [4] | [5] | [6] | [7] | [8]

CC(C)[C@H](N)C(=O)OCCOCn1cnc2c(=O)[nH]c(N)nc21
inactive: [1] | [2] | [3] | [4] | [5]

CC(COc1ccccc1)N(CCCl)Cc1ccccc1 (stereo not drawn)
active: [3] 54.6 µM and 79.1 µM | [4] 23100 nM | [9] 88.7 µM
inactive: [1] | [2] | [3] | [4] | [5] | [6] | [7] | [8] | [10] | [11] | PGR (gene 5241) | [12] | [13] | [14]

CCOC(=O)c1ccc(OCCN2C[C@H](O)[C@@H](O)[C@H](O)[C@H]2CO)cc1
inactive: [1] | [2] | [3]

CC(=O)CC(C)=O
inactive: [1] | [2] | [3] | [4]
